# Source: PubChem BioAssay AID489017 (The Scripps Research Institute Molecular Screening Center, 2010)
# A number with no mark means an inactive call. How the calls were made is not given here.
# Tested on: Imidazoline I2 Central
# Assay: receptor, enzyme and CYP inhibition profiling – biochemical, Ricerca HitProfilingScreen, CYP450, selectivity assay for S1P4 antagonist project, profiling panel (AID 489017)
# Details: Ricerca receptor/enzyme binding panel plus CYP450, at 10 µM, stronger effect = higher value
smiles,measurement,value
CCc1cccc(CC)c1NC(=O)c1ccc(-c2cc(Cl)ccc2Cl)o1,inhibition,8%
